According to PubChem BioAssay AID1347426 (Functional Genomics Laboratory (NCATS/FGL), 2020):
About 1,400 (4.5%) of roughly 31,000 sequences were called active. Only a selection was taken, and actives are over-represented in it overall. Unmarked numbers belong to inactive results.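 The calls were made as follows: active = median seed-adjusted z-score above 1 or below -1; inactive = the rest.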

Test: Novel Modifiers of Survival Motor Neuron (SMN) Protein: Gene Identification via Genome-wide siRNA Screen
Conditions: HEK293T SMN2-luciferase reporter, siRNA knockdown, 72 h; actives lie on both sides
Excerpt: Spinal muscular atrophy (SMA) is the most common neuromuscular autosomal recessive disorder and one of the leading genetic causes of infant death. SMA results from mutations inducing loss of function or deletion in the survival of motor neuron-1 gene (SMN1), leading to deficiency of the survival motor neuron (SMN) protein. Although a second nearly identical gene, SMN2, is retained in humans, its expression primarily produces an aberrantly spliced isoform that is largely unstable and quickly degraded. We performed a genome-wide RNAi screen using a cell-based reporter assay to identify genes and pathways that modulate SMN protein stability. The screen identified over 200 genes that led to the greatest increase or decrease in luciferase expression.
Using HEK293T cells stably expressing a luciferase reporter that combines the promoter and splicing based cassettes in tandem with the major portion of the native SMN2 cDNA with luciferase, we performed a genome-wide RNAi screen to identify modulators of SMN protein levels. Luciferase is expressed when full-length SMN protein is generated with luminescence signal proportional to SMN protein levels. Our luciferase-based reporter assay was used to screen Ambion Silencer Select Human Druggable Genome siRNA library (10418 genes, 3 unique siRNAs per gene) using lipid-based reverse transfection.
Briefly, 1 pmol of each siRNA was spotted to a well of a 384-well plate (Corning, Corning, NY) and 20 microL of serum-free DMEM containing […] of Lipofectamine RNAiMax (Life Technologies, Carlsbad, CA) was then added to each well. Transfected cells were maintained at 37 degrees C in 5% CO2 for 72 hours, 20 microL of ONE-Glo Reagent (Promega) was added to wells for luciferase quantification. Raw luminescence reads were normalized to Ambion(R) Silencer(R) Negative Control #2 siRNA, then log10 transformed. A robust statistical measure of median absolute deviation (MAD) to standardize siRNA activities from each screen. Common Seed Analysis was used to help prioritize clean hits as opposed to those appearing to arise from seed based off-target effects. Candidate modulators were defined as the genes having a MAD score greater than 1.0 or less than -1.0.
For GGAUCAUGCUAAAAGGAGATT against SNRPE, the median seed-adjusted z-score was -2.77 (active). With CCACCCUUCCGAGACAUGATT against TOP3B the median seed-adjusted z-score was -1.11 (active). CCAUAGCAGUAAUGAUACATT against GRIN3A gave a median seed-adjusted z-score of 0.241. Work on CUCUGUGAAUGGUGCCGAATT against FAM57A yielded a median seed-adjusted z-score of 0.0434. With AGAGCAUCCUAAACGACCATT against SMUG1 the median seed-adjusted z-score was -1.38 (active). CCUGGAGCAUCGUAACAUUTT against F11 gave a median seed-adjusted z-score of -0.0319. Work on GGGACUCAGUACUUCCAUATT against SLC39A8 yielded a median seed-adjusted z-score of 0.265. In the case of UGACAUCCGUGACCUCUAATT against LHX9, the median seed-adjusted z-score is reported as 0.157. In the case of ACAAGAACCCUGACAAUAATT against DNAJB8, the median seed-adjusted z-score is reported as -1.09 (active). In the case of GGAAAGAUCUUCAAUCAUATT against ZNF597, the median seed-adjusted z-score is reported as 0.366. Sequence GAACAGGCGUGCCAAGUCUTT against MIXL1 has a median seed-adjusted z-score of -0.204. With CCUACUCAAUGUGAUAUAUTT against ADAMDEC1 the median seed-adjusted z-score was 0.0106. Work on AGCAAUAACUCGUGUAGCATT against EFNA2 yielded a median seed-adjusted z-score of -0.314. UGAUCGCCUUGGUGAUUCATT against FOXH1 showed a median seed-adjusted z-score of 0. Sequence GGUGAAUGCUGAUGACUCUTT against CLDN16 has a median seed-adjusted z-score of -0.868. GUGUGGUACAGAACAUUUATT against GUCA1C gave a median seed-adjusted z-score of -0.617. Work on GGCUAUUACUCAGUACAGATT against TLN1 yielded a median seed-adjusted z-score of -0.0619. GGAAAACUCGUGUCCAUCATT against FARP1 showed a median seed-adjusted z-score of -0.487. With GGCCUACAGCUGGAAGGAATT against CHRM1 the median seed-adjusted z-score was 1.1 (active). GCAGUGUAAUGGUAUCCGATT against VLDLR showed a median seed-adjusted z-score of 0.0487. Work on GCAUGGUCAUAGGCCUGAUTT against CYB561 yielded a median seed-adjusted z-score of 0. For CAAGGAGCAAGGUUCGGAATT against KIRREL3, the median seed-adjusted z-score was -0.206. In the case of GGAUUACAGCAGGUGCAGATT against MED8, the median seed-adjusted z-score is reported as -1.61 (active). In the case of CCUGGAUACCCUAAGCAAATT against PSMD2, the median seed-adjusted z-score is reported as -1.44 (active). In the case of GCAAGGUCGUCAACCGCAATT against SAPS1, the median seed-adjusted z-score is reported as 1.16 (active). GGAACUGCUGCAUUAGAUATT against ITCH gave a median seed-adjusted z-score of 0.199. GAGUAAACCUCGAAACCGATT against MAP3K13 gave a median seed-adjusted z-score of -0.121. GACCUGCCGUGAUAUCGUUTT against PSMA3 gave a median seed-adjusted z-score of -0.81. With CGAUGGUUGACAAUCCAGATT against NDUFS5 the median seed-adjusted z-score was -1.35 (active). GCACCGAGCUUUACAGUGUTT against LARP1 gave a median seed-adjusted z-score of 0.251. In the case of CGGUCCAAAUUGAAAGCGATT against STX1B, the median seed-adjusted z-score is reported as 0.229. GCACUUUACUAGGUCUAGATT against NANOS1 gave a median seed-adjusted z-score of 0.369. For GCCUGACCCGUGAGACAAATT against THY1, the median seed-adjusted z-score was -1.1 (active). Sequence CGACCAAGAUUAUGGAAUUTT against ADAMTS17 has a median seed-adjusted z-score of 0.257. In the case of GGAACAUUUUUGACGGAUUTT against SCN8A, the median seed-adjusted z-score is reported as 0. In the case of CGCCUGGUCUAUGAACUUUTT against SCARF1, the median seed-adjusted z-score is reported as -0.324. For GAUGUAUUGUUACUACCAATT against SCNN1G, the median seed-adjusted z-score was -0.616. GCAGUUUCUUAACCACGUUTT against IFI16 gave a median seed-adjusted z-score of -0.0178. In the case of GGAAGAUCCUCUACCAGAATT against LATS2, the median seed-adjusted z-score is reported as -0.245. For UCGAGCAACUUAUUCCAUATT against MED30, the median seed-adjusted z-score was -2.06 (active). With GGAAUGUCACGGCUAAUCATT against PITPNM3 the median seed-adjusted z-score was -0.0378. AGACCGACGUGAAAGAGGATT against HAND2 gave a median seed-adjusted z-score of 0.0864. In the case of GCUUCUAUAUUCAUGCUAATT against DDX6, the median seed-adjusted z-score is reported as 1.12 (active). For CGCUUCAAGAGGUUCGGAATT against MLPH, the median seed-adjusted z-score was -1.2 (active). For GGCUUCAUAUCUAGACUAATT against APOBEC3A, the median seed-adjusted z-score was 0.467. GAUGCGAUAUUAAUGGGAATT against SMYD4 showed a median seed-adjusted z-score of 0.272. For GCCUGAUUCUGAGUGAUGATT against SPTLC2, the median seed-adjusted z-score was 0. For CAACAACAGGUAUGAGAUATT against ACCN2, the median seed-adjusted z-score was -0.597. Sequence CCACGAAGAAUGGAUUGAATT against TRIO has a median seed-adjusted z-score of 0.42. In the case of GGAAGGAACCAUCCAGUAATT against POLR2L, the median seed-adjusted z-score is reported as -1.19 (active). With CCAAGAACCCGGAGAAGUATT against EXOC7 the median seed-adjusted z-score was -0.231. GAAAAUGACGGUUAUAAGATT against PMM2 showed a median seed-adjusted z-score of 0.448. CCAAGUAUCUGGUGGUGAATT against NDUFV1 gave a median seed-adjusted z-score of -0.653. Work on CUCUUAUGUUGGAUAUGUATT against USP14 yielded a median seed-adjusted z-score of 0. Sequence GACUCAUCGUGAUGAGAUUTT against SLC7A9 has a median seed-adjusted z-score of 0.194. In the case of GGUGGAACUUUUAAUCAAATT against GABPB2, the median seed-adjusted z-score is reported as 0.441. GUUUCAUCGUAUAUCAAUATT against HSD17B13 gave a median seed-adjusted z-score of -0.329. GGAGACCAACUGCAACUUUTT against ZACN showed a median seed-adjusted z-score of 0.065. Work on AGACCGCACUGACAGAGGATT against BAIAP2 yielded a median seed-adjusted z-score of -0.0497. Work on GGCAUACAGUUCCGAGAAATT against AGL yielded a median seed-adjusted z-score of -0.385. With GGUCCGCAAAGGCUUCUGATT against VWA1 the median seed-adjusted z-score was 0.289. In the case of CCAACAAGGUAGACCCAUUTT against PSMC5, the median seed-adjusted z-score is reported as -1.06 (active). For CGGAAGGUGUAUGAACUGATT against ICAM1, the median seed-adjusted z-score was 0.345. For AGUUUGUGAUAUCAUGAGATT against FRMPD2, the median seed-adjusted z-score was -0.329. Work on CGGGUGCACUACUACAUCUTT against GBGT1 yielded a median seed-adjusted z-score of 0.48. In the case of CAAUGGUGUCUACAAGAUUTT against SLCO1C1, the median seed-adjusted z-score is reported as 0.071. Sequence GACUAUCUUUUUAGGCAAATT against BRIP1 has a median seed-adjusted z-score of 0.312. AGACGGUCCUCUUUCGACATT against LOC442229 gave a median seed-adjusted z-score of 0.183. GGGAAAAGCUUGACGAUUATT against RNF139 showed a median seed-adjusted z-score of 0.175. For GGAAUUUCAUGUUCGGAAUTT against PAFAH2, the median seed-adjusted z-score was 0.0216. In the case of CACUAUUCCCAGAUCUUUATT against SMAD5, the median seed-adjusted z-score is reported as -0.701. CUCAGAGAAUAAUCACAAATT against PER2 gave a median seed-adjusted z-score of -0.113. For CCAACCUAAUUAUGGAGGATT against PCDHGB4, the median seed-adjusted z-score was 0.176. Work on GCAUUGAAACGAAUGGGAATT against UBA5 yielded a median seed-adjusted z-score of -0.105. In the case of AGCCUGCGGUUUUCUGUAUTT against SYT12, the median seed-adjusted z-score is reported as -0.329. Work on GGACAUCUAUGUUAUAUGUTT against TRIM65 yielded a median seed-adjusted z-score of -0.599. In the case of GAUCUGAGCUUGUACAGAATT against PSMC2, the median seed-adjusted z-score is reported as -1.96 (active). ACAUAACCGUUCUUCGAGATT against GTPBP2 gave a median seed-adjusted z-score of -0.166. GGUGGUAUCUGUUUCCGUATT against PCAF gave a median seed-adjusted z-score of -0.00665. In the case of GCUGGUACCCUGGAGGAAATT against GNRH2, the median seed-adjusted z-score is reported as 1.13 (active). With GCAUAUCUUCUAACUUGCATT against EVI1 the median seed-adjusted z-score was 0. Work on GGAUGUUUUUCGAAGGAUATT against RHEB yielded a median seed-adjusted z-score of -0.387. Work on GGAUGAAGGUAGUUACGUUTT against RAVER2 yielded a median seed-adjusted z-score of -0.258. With GAAUAAGAGCACAAGUAAATT against SERPINB13 the median seed-adjusted z-score was 0.0593. Sequence UGAGCAGUGAGAACCCAUATT against PEAR1 has a median seed-adjusted z-score of 0.071. For CGGUAUUAUUGUCAUUGCATT against UBE2K, the median seed-adjusted z-score was 0.497. UCCUUGUUGUGGACAGGGATT against SPINK4 gave a median seed-adjusted z-score of -0.0134. In the case of ACUCCUACAUGUACAUUCUTT against KCNE3, the median seed-adjusted z-score is reported as -1.33 (active). With GAGUCACAGUCGUUAUUCUTT against CNOT4 the median seed-adjusted z-score was -0.116. For CCAUAACAUUCACAAGUGUTT against TRPS1, the median seed-adjusted z-score was -0.125. Work on GCAAGACCUAAGCAAACUATT against BXDC1 yielded a median seed-adjusted z-score of 0.173. GCCUAUUAUGGAGAAAAGATT against HES1 showed a median seed-adjusted z-score of -0.262. CGAAAGUCCUCACCAACAATT against TSHZ1 showed a median seed-adjusted z-score of 0.526. Sequence GACGGCCUCUAUUACCUCUTT against LTB has a median seed-adjusted z-score of 0.646. For GCACGAGCCUUUCUCCAGUTT against RNASE7, the median seed-adjusted z-score was 1.07 (active). For GGAUGCACUUUGUCCGAAATT against SPATA5, the median seed-adjusted z-score was -1.04 (active). GUGUGAUGAUAUUCGAAAATT against SGPP1 showed a median seed-adjusted z-score of 0.0859. For CAACGACUACAGGUCUGUATT against ITGA11, the median seed-adjusted z-score was 0.496. With CUAAGACCAGUAUAGUAAATT against ARF6 the median seed-adjusted z-score was -0.805. CUACUGUCCUGAUGUAUCATT against MYF5 gave a median seed-adjusted z-score of -0.786. In the case of AAGACAAGCUAAAAAUGAUTT against YWHAE, the median seed-adjusted z-score is reported as 1.38 (active). With GCUUCGGAAUUCAGACAUUTT against NFATC4 the median seed-adjusted z-score was 0. CCCUUAAUCUACAAUAUCATT against PHTF1 showed a median seed-adjusted z-score of 0.0129. In the case of CGUGUCAAAUAUUGGAUUATT against KLB, the median seed-adjusted z-score is reported as 0.221. CGCCGACUGUCAUGCUUCATT against FCN1 showed a median seed-adjusted z-score of 0.346. In the case of CCAACAUACUAGUCAAUAATT against EFTUD1, the median seed-adjusted z-score is reported as -1.39 (active). GGCACUAUUUCCAAUGGAATT against ADAMTS12 gave a median seed-adjusted z-score of -0.0721. In the case of GGACCUGAUUGAUGCCGUCTT against PYCR1, the median seed-adjusted z-score is reported as -0.171. In the case of AAAUCUUCGUGAACUUGGATT against MMD, the median seed-adjusted z-score is reported as 0.193.
